Laboratory results as given in article PMC7862700, “An all-to-all approach to the identification of sequence-specific readers for epigenetic DNA modifications on cytosine”.

Key:
Experiment in all cases: DAPPL (digital affinity profiling via proximity ligation, sequencing); 10 mM Tris-HCl pH 7.5, 50 mM NaCl, 1 mM DTT, 4% glycerol, room temperature, 30 min; GST-TFs on glutathione beads, 16-mer random dsDNA library, 0.1% formaldehyde crosslink after washing; high values mean tight binding
FLI1 = target: T1, FLI1 (Homo sapiens, UniProt Q01543 1-452); details: protein: recombinant; tags: N-terminal GST; dsDNA, one strand shown
T1 sequence: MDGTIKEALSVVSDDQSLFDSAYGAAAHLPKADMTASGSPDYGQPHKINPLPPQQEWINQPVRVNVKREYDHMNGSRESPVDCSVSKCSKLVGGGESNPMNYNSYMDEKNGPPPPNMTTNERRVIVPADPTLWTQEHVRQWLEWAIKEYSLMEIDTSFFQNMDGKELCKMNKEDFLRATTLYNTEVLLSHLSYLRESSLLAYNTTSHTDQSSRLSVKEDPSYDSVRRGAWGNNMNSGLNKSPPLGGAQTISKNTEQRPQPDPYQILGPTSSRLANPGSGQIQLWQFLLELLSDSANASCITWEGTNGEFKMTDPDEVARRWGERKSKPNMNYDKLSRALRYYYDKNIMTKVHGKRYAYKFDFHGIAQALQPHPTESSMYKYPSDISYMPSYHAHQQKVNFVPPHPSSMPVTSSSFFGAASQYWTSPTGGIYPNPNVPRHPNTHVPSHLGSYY
Procedure, shortened: (§1)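 Sequencing on an Illumina NextSeq500 followed washing, crosslinking with 0.1% formaldehyde, proximity ligation (BsaI/T4 ligase, 1 h, 37 °C) and PCR amplification of pools that had been incubated for 30 min at room temperature with 200 nmole of a random double-stranded 16-mer DNA library in Tris/NaCl/DTT/glycerol buffer. Each pool held DNA-barcoded human transcription factors, expressed in yeast as GST fusions and captured on glutathione beads, plus a tag-only sample. Binding signal is a hexamer's read frequency for a factor divided by its frequency in the tag-only sample.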

ELK1 = target: T2, ELK1 (Homo sapiens, UniProt P19419 1-428); details: protein: recombinant; tags: N-terminal GST; dsDNA, one strand shown
T2 sequence: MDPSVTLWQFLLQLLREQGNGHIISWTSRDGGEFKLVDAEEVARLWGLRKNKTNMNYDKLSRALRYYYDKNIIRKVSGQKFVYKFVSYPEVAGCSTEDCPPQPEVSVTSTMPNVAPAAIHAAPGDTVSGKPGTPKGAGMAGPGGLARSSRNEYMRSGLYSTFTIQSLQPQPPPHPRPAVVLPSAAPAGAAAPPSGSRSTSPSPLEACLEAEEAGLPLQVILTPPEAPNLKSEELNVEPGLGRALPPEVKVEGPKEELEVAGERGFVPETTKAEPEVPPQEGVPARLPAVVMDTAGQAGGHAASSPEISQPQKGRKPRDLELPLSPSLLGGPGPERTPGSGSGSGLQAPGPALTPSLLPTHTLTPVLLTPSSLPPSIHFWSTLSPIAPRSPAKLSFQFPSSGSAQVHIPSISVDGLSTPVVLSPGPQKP
Procedure, shortened: as §1

GABPA = target: T3, GABPA (Homo sapiens, UniProt Q06546 1-454); details: protein: recombinant; tags: N-terminal GST; dsDNA, one strand shown
T3 sequence: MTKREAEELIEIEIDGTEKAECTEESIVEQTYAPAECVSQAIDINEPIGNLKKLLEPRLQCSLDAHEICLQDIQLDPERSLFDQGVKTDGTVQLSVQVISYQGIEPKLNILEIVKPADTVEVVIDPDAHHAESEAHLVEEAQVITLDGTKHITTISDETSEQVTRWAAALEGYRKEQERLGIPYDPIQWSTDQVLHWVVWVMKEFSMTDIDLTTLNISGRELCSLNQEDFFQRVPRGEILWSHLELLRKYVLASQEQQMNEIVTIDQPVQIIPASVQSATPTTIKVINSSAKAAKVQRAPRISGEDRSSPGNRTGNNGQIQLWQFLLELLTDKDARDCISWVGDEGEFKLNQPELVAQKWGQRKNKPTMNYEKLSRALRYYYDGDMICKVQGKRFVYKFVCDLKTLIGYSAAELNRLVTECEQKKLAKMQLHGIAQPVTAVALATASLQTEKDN
Procedure, shortened: as §1

ERG = target: T4, ERG (Homo sapiens, UniProt P11308 1-479); details: protein: recombinant; tags: N-terminal GST; dsDNA, one strand shown
T4 sequence: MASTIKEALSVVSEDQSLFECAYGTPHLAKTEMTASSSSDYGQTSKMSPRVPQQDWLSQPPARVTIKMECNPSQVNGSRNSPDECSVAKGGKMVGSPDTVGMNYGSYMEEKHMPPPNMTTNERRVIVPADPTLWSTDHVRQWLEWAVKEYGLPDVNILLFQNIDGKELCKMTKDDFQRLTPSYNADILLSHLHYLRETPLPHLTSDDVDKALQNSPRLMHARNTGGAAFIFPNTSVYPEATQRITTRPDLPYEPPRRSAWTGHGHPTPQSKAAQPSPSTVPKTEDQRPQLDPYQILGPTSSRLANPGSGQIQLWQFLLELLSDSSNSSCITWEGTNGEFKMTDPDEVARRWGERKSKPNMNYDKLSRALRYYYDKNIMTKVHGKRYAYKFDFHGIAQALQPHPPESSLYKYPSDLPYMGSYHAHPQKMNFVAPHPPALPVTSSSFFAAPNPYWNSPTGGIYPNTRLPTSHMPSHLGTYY
Procedure, shortened: as §1

ELF1 = ELF1 (Homo sapiens, UniProt P32519 1-619); details: protein: recombinant; tags: N-terminal GST; dsDNA, one strand shown
Procedure, shortened: as §1

EHF = target: T5, EHF (Homo sapiens, UniProt Q9NZC4 1-300); details: protein: recombinant; tags: N-terminal GST; dsDNA, one strand shown
T5 sequence: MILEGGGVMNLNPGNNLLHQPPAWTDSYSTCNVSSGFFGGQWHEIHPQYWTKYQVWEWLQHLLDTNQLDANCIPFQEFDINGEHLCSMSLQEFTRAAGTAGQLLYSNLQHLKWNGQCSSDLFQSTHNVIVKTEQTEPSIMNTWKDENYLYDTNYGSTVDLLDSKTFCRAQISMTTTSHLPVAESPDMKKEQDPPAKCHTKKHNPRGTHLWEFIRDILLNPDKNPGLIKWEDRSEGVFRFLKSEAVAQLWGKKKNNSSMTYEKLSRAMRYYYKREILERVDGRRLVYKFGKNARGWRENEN
Procedure, shortened: as §1

SPI1 = SPI1 (Homo sapiens, UniProt P17947 1-270); details: protein: recombinant; tags: N-terminal GST; dsDNA, one strand shown
Procedure, shortened: as §1

SPIB = SPIB (Homo sapiens, UniProt Q01892 1-262); details: protein: recombinant; tags: N-terminal GST; dsDNA, one strand shown
Procedure, shortened: as §1

ELK3 = target: T6, ELK3 (Homo sapiens, UniProt P41970 1-407); details: protein: recombinant; tags: N-terminal GST; dsDNA, one strand shown
T6 sequence: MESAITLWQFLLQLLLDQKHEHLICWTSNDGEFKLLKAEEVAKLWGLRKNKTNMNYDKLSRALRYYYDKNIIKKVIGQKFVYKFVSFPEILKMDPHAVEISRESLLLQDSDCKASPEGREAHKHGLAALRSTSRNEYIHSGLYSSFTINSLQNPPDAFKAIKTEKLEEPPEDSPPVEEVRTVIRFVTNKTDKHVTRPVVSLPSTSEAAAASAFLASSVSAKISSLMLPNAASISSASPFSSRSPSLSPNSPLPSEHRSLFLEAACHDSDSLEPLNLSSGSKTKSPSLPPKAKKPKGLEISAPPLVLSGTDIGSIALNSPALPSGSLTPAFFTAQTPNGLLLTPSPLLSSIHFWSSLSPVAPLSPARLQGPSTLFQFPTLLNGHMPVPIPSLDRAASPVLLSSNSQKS
Procedure, shortened: as §1

FEV = target: T7, FEV (Homo sapiens, UniProt Q99581 1-238); details: protein: recombinant; tags: N-terminal GST; dsDNA, one strand shown
T7 sequence: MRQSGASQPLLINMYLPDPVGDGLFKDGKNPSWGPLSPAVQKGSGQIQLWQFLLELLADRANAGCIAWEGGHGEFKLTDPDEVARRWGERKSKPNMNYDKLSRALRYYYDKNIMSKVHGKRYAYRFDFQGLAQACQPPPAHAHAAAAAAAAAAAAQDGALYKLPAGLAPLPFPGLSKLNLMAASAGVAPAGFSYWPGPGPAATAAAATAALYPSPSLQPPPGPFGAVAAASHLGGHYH
Procedure, shortened: as §1

ETV5 = ETV5 (Homo sapiens, UniProt P41161 1-510); details: protein: recombinant; tags: N-terminal GST; dsDNA, one strand shown
Procedure, shortened: as §1

HSF1 = HSF1 (Homo sapiens, UniProt Q00613 1-529); details: protein: recombinant; tags: N-terminal GST; chain copies: 3; dsDNA, one strand shown
Procedure, shortened: as §1

SPIC = target: T8, SPIC (Homo sapiens, UniProt Q8N5J4 1-248); details: protein: recombinant; tags: N-terminal GST; dsDNA, one strand shown
T8 sequence: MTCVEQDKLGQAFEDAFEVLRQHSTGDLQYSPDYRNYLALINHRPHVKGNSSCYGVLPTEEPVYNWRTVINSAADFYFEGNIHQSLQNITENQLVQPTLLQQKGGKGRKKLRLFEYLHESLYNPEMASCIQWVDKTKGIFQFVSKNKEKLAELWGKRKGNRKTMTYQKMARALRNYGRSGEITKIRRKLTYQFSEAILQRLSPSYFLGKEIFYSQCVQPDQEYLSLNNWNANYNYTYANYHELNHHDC
Procedure, shortened: as §1

ELF4 = ELF4 (Homo sapiens, UniProt Q99607 1-663); details: protein: recombinant; tags: N-terminal GST; dsDNA, one strand shown
Procedure, shortened: as §1

ELK4 = target: T9, ELK4 (Homo sapiens, UniProt P28324-2 1-405); details: protein: recombinant; tags: N-terminal GST; dsDNA, one strand shown
T9 sequence: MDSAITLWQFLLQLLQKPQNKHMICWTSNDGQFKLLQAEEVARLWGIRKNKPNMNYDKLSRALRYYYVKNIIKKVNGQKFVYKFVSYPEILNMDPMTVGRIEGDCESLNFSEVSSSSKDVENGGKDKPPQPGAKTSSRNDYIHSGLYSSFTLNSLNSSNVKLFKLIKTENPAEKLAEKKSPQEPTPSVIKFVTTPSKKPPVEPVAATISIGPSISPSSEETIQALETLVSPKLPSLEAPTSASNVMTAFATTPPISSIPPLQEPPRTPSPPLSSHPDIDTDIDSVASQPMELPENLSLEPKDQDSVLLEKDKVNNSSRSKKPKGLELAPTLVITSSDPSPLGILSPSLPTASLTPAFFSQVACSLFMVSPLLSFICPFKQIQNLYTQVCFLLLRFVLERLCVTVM
Procedure, shortened: as §1

ETV2 = target: T10, ETV2 (Homo sapiens, UniProt O00321 1-342); details: protein: recombinant; tags: N-terminal GST; dsDNA, one strand shown
T10 sequence: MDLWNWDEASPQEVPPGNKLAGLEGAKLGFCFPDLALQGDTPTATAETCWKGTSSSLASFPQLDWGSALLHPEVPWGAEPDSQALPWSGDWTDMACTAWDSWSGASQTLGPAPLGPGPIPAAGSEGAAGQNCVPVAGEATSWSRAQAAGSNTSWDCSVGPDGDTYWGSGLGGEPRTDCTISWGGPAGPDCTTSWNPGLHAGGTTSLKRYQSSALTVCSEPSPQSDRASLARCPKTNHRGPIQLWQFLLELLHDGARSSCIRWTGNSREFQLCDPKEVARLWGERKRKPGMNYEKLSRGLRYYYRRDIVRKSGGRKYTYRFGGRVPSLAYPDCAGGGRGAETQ
Procedure, shortened: as §1

ELF3 = target: T11, ELF3 (Homo sapiens, UniProt P78545 1-371); details: protein: recombinant; tags: N-terminal GST; dsDNA, one strand shown
T11 sequence: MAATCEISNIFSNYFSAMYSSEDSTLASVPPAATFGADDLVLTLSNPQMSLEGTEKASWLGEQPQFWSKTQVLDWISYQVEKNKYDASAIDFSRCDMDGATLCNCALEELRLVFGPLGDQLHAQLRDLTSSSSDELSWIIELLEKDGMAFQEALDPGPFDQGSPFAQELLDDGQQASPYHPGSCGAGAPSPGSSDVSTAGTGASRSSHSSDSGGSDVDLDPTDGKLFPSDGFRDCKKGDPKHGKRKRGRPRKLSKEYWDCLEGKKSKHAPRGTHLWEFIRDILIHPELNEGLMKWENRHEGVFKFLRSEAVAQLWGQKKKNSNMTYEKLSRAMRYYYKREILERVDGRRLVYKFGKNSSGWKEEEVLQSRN
Procedure, shortened: as §1

CRX = CRX (Homo sapiens, UniProt O43186 1-299); details: protein: recombinant; tags: N-terminal GST; dsDNA, one strand shown
Procedure, shortened: as §1

ETV1 = ETV1 (Homo sapiens, UniProt P50549 1-477); details: protein: recombinant; tags: N-terminal GST; dsDNA, one strand shown
Procedure, shortened: as §1

ELF1, sequence (P32519 whole entry): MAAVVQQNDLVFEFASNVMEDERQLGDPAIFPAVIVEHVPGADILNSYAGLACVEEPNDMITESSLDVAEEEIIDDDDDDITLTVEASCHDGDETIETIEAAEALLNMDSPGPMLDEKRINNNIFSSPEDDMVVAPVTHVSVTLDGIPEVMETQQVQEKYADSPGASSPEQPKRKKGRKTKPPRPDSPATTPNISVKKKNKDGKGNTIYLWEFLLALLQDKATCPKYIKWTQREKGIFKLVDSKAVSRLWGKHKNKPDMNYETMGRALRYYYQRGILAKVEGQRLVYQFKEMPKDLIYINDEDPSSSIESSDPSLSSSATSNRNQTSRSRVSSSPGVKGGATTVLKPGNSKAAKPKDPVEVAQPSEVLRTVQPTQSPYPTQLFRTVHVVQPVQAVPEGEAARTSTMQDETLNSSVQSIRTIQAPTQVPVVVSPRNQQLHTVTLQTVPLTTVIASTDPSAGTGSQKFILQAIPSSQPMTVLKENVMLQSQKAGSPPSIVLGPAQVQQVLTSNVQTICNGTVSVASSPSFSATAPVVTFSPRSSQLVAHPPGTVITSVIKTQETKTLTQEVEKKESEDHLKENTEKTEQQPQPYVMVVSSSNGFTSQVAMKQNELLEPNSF
SPIB, sequence (Q01892 whole entry): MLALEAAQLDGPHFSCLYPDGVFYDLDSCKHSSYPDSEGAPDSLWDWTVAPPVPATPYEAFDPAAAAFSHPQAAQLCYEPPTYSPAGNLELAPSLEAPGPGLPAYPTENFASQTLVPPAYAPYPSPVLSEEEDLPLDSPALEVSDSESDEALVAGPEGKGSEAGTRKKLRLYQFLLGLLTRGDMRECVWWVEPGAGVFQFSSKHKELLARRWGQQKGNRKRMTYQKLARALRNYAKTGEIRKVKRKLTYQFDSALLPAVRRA
ETV1, sequence (P50549 whole entry): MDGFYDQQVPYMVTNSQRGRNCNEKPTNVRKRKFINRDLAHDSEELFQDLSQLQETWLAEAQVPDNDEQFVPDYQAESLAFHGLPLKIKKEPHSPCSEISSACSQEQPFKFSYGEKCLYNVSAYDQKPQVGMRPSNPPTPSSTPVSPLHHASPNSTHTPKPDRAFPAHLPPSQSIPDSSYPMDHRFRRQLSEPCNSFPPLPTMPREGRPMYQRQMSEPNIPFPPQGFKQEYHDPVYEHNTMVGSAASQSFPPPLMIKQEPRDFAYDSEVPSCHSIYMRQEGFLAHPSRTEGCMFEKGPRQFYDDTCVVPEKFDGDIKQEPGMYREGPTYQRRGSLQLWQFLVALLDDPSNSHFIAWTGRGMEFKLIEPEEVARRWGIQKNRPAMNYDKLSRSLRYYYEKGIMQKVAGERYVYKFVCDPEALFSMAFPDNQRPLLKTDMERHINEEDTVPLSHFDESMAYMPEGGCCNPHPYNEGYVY
ETV5, sequence (P41161 whole entry): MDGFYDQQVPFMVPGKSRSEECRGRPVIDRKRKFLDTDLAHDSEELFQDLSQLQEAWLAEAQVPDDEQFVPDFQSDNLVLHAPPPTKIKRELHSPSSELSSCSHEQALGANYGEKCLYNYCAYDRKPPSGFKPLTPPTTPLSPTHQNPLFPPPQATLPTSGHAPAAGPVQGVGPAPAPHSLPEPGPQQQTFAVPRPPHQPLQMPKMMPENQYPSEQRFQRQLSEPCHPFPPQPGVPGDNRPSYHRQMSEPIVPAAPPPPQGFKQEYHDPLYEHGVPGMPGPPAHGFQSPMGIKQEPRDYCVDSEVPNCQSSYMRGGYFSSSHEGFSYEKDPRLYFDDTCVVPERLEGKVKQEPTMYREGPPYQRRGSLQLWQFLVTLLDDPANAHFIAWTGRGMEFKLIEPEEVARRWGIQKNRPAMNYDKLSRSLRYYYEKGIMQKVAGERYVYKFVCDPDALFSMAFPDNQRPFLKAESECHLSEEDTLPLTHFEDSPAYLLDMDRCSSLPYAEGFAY
CRX, sequence (O43186 whole entry): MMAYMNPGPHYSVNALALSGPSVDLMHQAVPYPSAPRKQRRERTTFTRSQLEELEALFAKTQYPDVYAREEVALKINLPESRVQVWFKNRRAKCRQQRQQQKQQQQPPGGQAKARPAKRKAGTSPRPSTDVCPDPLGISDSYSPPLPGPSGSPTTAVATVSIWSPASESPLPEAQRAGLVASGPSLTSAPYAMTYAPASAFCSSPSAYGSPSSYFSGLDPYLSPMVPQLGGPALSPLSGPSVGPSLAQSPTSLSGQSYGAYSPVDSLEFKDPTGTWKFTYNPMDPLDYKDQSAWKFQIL
HSF1, sequence (Q00613 whole entry): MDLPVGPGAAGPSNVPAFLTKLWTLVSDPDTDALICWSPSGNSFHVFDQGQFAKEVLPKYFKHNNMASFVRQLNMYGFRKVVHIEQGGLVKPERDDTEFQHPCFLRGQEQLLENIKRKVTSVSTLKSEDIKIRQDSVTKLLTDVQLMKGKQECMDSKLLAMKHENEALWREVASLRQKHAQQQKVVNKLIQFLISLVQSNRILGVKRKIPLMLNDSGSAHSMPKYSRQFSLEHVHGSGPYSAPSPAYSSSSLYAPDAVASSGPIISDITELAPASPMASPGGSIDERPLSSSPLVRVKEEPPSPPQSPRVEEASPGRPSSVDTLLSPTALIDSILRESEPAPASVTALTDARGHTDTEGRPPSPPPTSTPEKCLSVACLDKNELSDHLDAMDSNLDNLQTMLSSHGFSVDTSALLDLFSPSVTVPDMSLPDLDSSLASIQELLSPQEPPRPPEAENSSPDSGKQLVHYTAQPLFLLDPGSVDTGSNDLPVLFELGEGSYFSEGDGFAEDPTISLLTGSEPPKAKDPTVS
ELF4, sequence (Q99607 whole entry): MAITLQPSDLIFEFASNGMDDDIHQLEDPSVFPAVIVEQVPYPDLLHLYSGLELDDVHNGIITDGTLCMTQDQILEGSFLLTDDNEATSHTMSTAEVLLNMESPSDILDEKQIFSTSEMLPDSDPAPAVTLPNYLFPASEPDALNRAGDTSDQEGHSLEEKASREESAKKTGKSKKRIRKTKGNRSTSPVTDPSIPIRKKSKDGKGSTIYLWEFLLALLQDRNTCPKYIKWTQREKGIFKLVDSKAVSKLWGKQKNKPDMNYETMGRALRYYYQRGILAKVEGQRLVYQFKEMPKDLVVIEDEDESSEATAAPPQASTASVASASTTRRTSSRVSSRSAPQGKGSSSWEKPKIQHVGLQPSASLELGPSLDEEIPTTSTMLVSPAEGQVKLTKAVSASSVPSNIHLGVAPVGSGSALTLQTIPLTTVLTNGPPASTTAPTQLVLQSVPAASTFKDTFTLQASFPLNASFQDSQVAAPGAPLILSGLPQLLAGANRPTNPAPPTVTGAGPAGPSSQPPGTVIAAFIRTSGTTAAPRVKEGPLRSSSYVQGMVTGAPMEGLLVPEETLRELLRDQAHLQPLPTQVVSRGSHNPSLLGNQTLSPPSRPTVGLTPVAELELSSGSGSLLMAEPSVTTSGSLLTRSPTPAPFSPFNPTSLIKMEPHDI

## ATAATA
FLI1
  binding signal: 1.13 fold enrichment (6-mer frequency, TF over GST control)
ELK1
  binding signal: 1.07 fold enrichment (6-mer frequency, TF over GST control)
GABPA
  binding signal: 1.18 fold enrichment (6-mer frequency, TF over GST control)
ERG
  binding signal: 1.17 fold enrichment (6-mer frequency, TF over GST control)
ELF1
  binding signal: 1.23 fold enrichment (6-mer frequency, TF over GST control)
EHF
  binding signal: 1.24 fold enrichment (6-mer frequency, TF over GST control)
SPI1
  binding signal: 1.18 fold enrichment (6-mer frequency, TF over GST control)
SPIB
  binding signal: 1.18 fold enrichment (6-mer frequency, TF over GST control)
ELK3
  binding signal: 1.11 fold enrichment (6-mer frequency, TF over GST control)
FEV
  binding signal: 1.17 fold enrichment (6-mer frequency, TF over GST control)
ETV5
  binding signal: 1.18 fold enrichment (6-mer frequency, TF over GST control)
HSF1
  binding signal: 1.67 fold enrichment (6-mer frequency, TF over GST control)
SPIC
  binding signal: 1.21 fold enrichment (6-mer frequency, TF over GST control)
ELF4
  binding signal: 1.14 fold enrichment (6-mer frequency, TF over GST control)
ELK4
  binding signal: 1.14 fold enrichment (6-mer frequency, TF over GST control)
ETV2
  binding signal: 1.1 fold enrichment (6-mer frequency, TF over GST control)
ELF3
  binding signal: 1.15 fold enrichment (6-mer frequency, TF over GST control)
CRX
  binding signal: 2.14 fold enrichment (6-mer frequency, TF over GST control)
ETV1
  binding signal: 1.17 fold enrichment (6-mer frequency, TF over GST control)
